Compound activity as filed in PubChem BioAssay.
An excerpt weighted towards active compounds, which were near 2.7% of everything screened.
SENP8 block-1 = SENP8 (human) protease inhibition. 0.64% of 360,000 active. inhibition, % at 20 µM. recombinant SENP8, Nedd8 substrate fluorescence. Q96LD8; in the data active = inhibition mostly above about 40%, no sharp cut-off; inactive = mostly below about 27%
Target sequence (Q96LD8 whole entry, looked up): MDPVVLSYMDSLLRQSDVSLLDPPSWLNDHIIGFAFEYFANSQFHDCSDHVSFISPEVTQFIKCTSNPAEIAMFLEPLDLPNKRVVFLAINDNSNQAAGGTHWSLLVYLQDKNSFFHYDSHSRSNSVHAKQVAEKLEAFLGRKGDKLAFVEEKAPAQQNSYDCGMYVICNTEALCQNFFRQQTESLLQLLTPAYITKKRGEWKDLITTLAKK
SENP8 block-2 = SENP8 protease inhibition; 1.2% of 330,000 active; purified SENP8, Z-RLRGG-aminoluciferin cleavage, luminescence; Q96LD8; inhibition, % at 10 µM; in the data active = inhibition above about 50%
SENP7 inh = SENP7 protease inhibition. recombinant SENP7, Z-RLRGG-aminoluciferin luminescence, 40 min. 1.5% of 330,000 active. Q9BQF6. inhibition, % at 5 µM. AID 434973;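 active = inhibition above about 50% at the single test dose, limit read from the data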
Target sequence (Q9BQF6 706-1050 limits assumed): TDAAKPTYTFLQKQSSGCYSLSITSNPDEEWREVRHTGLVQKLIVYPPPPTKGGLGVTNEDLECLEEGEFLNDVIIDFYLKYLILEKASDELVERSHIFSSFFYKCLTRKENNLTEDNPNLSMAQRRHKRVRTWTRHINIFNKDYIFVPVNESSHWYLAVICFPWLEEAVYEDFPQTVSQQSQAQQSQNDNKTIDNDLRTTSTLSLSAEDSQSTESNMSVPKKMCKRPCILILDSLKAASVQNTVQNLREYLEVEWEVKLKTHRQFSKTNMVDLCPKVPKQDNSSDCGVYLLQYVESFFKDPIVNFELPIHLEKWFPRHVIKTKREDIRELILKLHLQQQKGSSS
HSP90 refold inh = blocks HSP90-mediated luciferase refolding in reticulocyte lysate; Rabbit reticulocyte lysate, luciferase refolding luminescence, 3 h; inhibition, % at 5.6 µM; 0.91% of 290,000 active;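 active = inhibition above the screen-wide mean plus 3 SD, computed separately per campaign, cut at about 16% in these data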;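 note: inhibitors lower the luminescence because luciferase stays unfolded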
SENP6 inh = SENP6 protease inhibition; Q9GZR1; Recombinant SENP6 catalytic domain, aminoluciferin luminescence; inhibition, % at 10 µM; 1.8% of 330,000 active;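 active = inhibition above about 50% at the single tested dose, limit read from the data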
HSP90 confirm = HSP90 inhibition, confirmation assay. shares compounds with HSP90 refold inh. rabbit reticulocyte lysate, luciferase refolding luminescence, 3 h. inhibition, % at 5.9 µM. 64% of 2,300 active; in the data active = inhibition above about 18%
luciferase ctr = firefly luciferase inhibition, HSP90 counter-screen; shares compounds with HSP90 refold inh; purified native firefly luciferase, luminescence; inhibition, % at 5.9 µM; 48% of 2,300 active;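 active = inhibition above the mean inhibition of all tested sample wells plus 3 SD, cut at about 10% in these data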
SENP8 confirm = human SENP8 inhibition, confirmed; shares compounds with SENP7 inh; Recombinant SENP8, Z-RLRGG-aminoluciferin luminescence, 60 min; inhibition, % at 12.5 µM; 40% of 6,200 active; AID 488912;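 active = mean inhibition across replicates above about 50%, limit read from the data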
SENP6 conf = confirmation of human SENP6 protease inhibitors; shares compounds with SENP7 inh; recombinant SENP6, Z-RLRGG-aminoluciferin luminescence; inhibition, % at 12.5 µM; 58% of 6,200 active
SENP7 confirm = confirmation of human SENP7 protease inhibitors. AID 488917. shares compounds with SENP7 inh. 69% of 6,200 active. recombinant SENP7, Z-RLRGG-aminoluciferin luminescence, 40 min. inhibition, % at 12.5 µM
Casp3 select = inhibits human caspase-3 in SENP selectivity test; shares compounds with SENP7 inh; purified caspase-3, Z-DEVD-aminoluciferin luminescence, 60 min; inhibition, % at 12.5 µM; 60% of 6,200 active;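 active = mean inhibition above about 50%, limit read from the data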
Luc interf = counter-screen for SENP inhibitors: luminescence interference. 39% of 6,200 active. shares compounds with SENP7 inh. inhibition, % at 12.5 µM. Pre-incubated SENP8/Z-RLRGG-aminoluciferin, luciferase luminescence interference;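 active = mean inhibition above about 50% when retested at one dose, limit read from the data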
Of the large screens only hits and unclear results are named; the others gave an inactive call (follow-up assays come after a bar, where shown).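 Rule for the calls, unless noted: active = mean inhibition above about 50% in the one-dose retest (limit read from the data); inactive = the rest.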

Nc1c(C(=O)c2ccc(Cl)cc2)sc2nsc(SCCN3CCOCC3)c12	none
O=C1CCCCCCCN1Cc1ccccc1	none (no result: HSP90 refold inh)
O=C(/C=C/c1ccco1)Nc1ccc(N2CCCC2)cc1	SENP7 inh 68.1, SENP6 inh 63.1 | SENP8 confirm inactive | SENP6 conf inactive | SENP7 confirm 56.9 | Casp3 select inactive | Luc interf inactive
Cc1ccc(F)c(NC(=S)Nc2cccc3ccccc23)c1	SENP8 block-2 83, HSP90 refold inh 18, SENP6 inh 88 | HSP90 confirm inactive | luciferase ctr inactive | SENP8 confirm inactive | SENP6 conf inactive | SENP7 confirm inactive | Casp3 select inactive | Luc interf inactive
O=c1nc(N/N=C/C=C/c2ccccc2)cn[nH]1	SENP7 inh 53, HSP90 refold inh 23 | HSP90 confirm 78 | luciferase ctr 65 | SENP8 confirm inactive | SENP6 conf inactive | SENP7 confirm inactive | Casp3 select inactive | Luc interf inactive
Cc1ccccc1NC(=S)Nc1cccc2cnccc12	SENP8 block-2 88, SENP7 inh 86, HSP90 refold inh 73, SENP6 inh 98 | HSP90 confirm inactive | luciferase ctr inactive | SENP8 confirm inactive | SENP6 conf inactive | SENP7 confirm inactive | Casp3 select inactive | Luc interf inactive
Clc1ccccc1C=NNc1ccccn1	none (no result: SENP8 block-2, SENP7 inh, HSP90 refold inh, SENP6 inh)
COc1ccc2sc(NC(=O)c3ccco3)nc2c1	SENP8 block-2 87.2, HSP90 refold inh 55.6, SENP6 inh 89.8 | HSP90 confirm 60.5 | luciferase ctr 48.0 | SENP8 confirm 86.7 | SENP6 conf 90.4 | SENP7 confirm 97.4 | Casp3 select 90.9 | Luc interf 85.9
COc1ccc(NC(=O)CSc2nc(=O)n(CCN(C)C)c3c2CCCC3)cc1OC	none (no result: HSP90 refold inh)
O=C(CN(C(=O)c1csnn1)c1cccc2c1CCCC2)NCc1ccccc1	none
Cc1ccc(-c2nc3ccc([N+](=O)[O-])cc3[nH]2)cc1	SENP8 block-2 66.4, SENP7 inh 72.8, HSP90 refold inh 24.6, SENP6 inh 76.0 | HSP90 confirm 41.6 | luciferase ctr 43.4 | SENP8 confirm inactive | SENP6 conf 76.9 | SENP7 confirm 95.8 | Casp3 select 64.5 | Luc interf inactive
CNC(=O)/C(=C/c1ccc2c(c1)OCO2)NC(=O)c1ccc(Br)cc1	none
CC(C)(C)c1ccc(S(=O)(=O)N2CCC(O)(c3ccc(Cl)cc3)CC2)cc1	none
O=C(O)c1ccc(N=Nc2c(O)ccc3ncccc23)cc1	SENP8 block-2 96.9, SENP7 inh 100.4, HSP90 refold inh 53.5, SENP6 inh 96.7 | HSP90 confirm 53.7 | luciferase ctr 19.7 | SENP8 confirm 98.6 | SENP6 conf 99.2 | SENP7 confirm 102.3 | Casp3 select 89.1 | Luc interf 61.7
Cc1ccccc1OCC(=O)N(CC(C)C)c1c(N)n(CC(C)C)c(=O)[nH]c1=O	HSP90 refold inh 45.5 | HSP90 confirm inactive | luciferase ctr inactive
NC(=S)c1cc2ccc(O)cc2oc1=O	none (no result: SENP8 block-2, SENP7 inh, SENP6 inh)
COc1cc(/C=N/Nc2ccc(Cl)c(C(=O)O)c2)ccc1OC(=O)c1ccc(F)cc1	HSP90 refold inh 60 | HSP90 confirm 73 | luciferase ctr inactive
Cc1cc2nc(-c3cccnc3SCC(=O)NC(C)C)[nH]c2cc1C	SENP8 block-2 81.8, SENP7 inh 87.4, HSP90 refold inh 33.8, SENP6 inh 90.3 | HSP90 confirm inactive | luciferase ctr inactive | SENP8 confirm 86.2 | SENP6 conf 85.2 | SENP7 confirm 98.1 | Casp3 select 88.2 | Luc interf inactive
O=C(CN1C(=O)c2ccccc2C1=O)Nc1cccc2cccnc12	none
Cc1cccc(NC(=S)N(CCCN2CCOCC2)Cc2ccccn2)c1	none
O=C(Nc1c(-c2ccc3c(c2)OCO3)[nH][nH]c1=O)c1cnccn1	none (no result: SENP8 block-2, SENP7 inh, HSP90 refold inh, SENP6 inh)
C=CCn1c(SCC(=O)Nc2cc(C)on2)nnc1C1COc2ccccc2O1 (stereo not drawn)	none
OC(CC#CCN1CCCC1)(c1ccccc1)c1ccccc1	none
COCCn1c(C)cc(C(=O)Cn2nc(C(=O)O)c3ccccc3c2=O)c1C	HSP90 refold inh 67 | HSP90 confirm 75 | luciferase ctr inactive
CCOc1ccc(Oc2nc(N(CC)CC)nc(N3CCOCC3)n2)nn1	HSP90 refold inh 17 | HSP90 confirm inactive | luciferase ctr inactive
Cc1ccc2nc(-c3cccc(N)c3)[nH]c2c1	SENP8 block-2 88.2, SENP7 inh 95.7, HSP90 refold inh 17.8, SENP6 inh 93.5 | HSP90 confirm 45.3 | luciferase ctr 32.5 | SENP8 confirm inactive | SENP6 conf 91.4 | SENP7 confirm 100.8 | Casp3 select 95.4 | Luc interf 92.7
Cc1c(C)c2ccc(OCC(=O)Nc3ccccn3)c(C)c2oc1=O	SENP8 block-2 92.2, SENP7 inh 100.5, HSP90 refold inh 95.6, SENP6 inh 97.6 | HSP90 confirm 100.2 | luciferase ctr 91.0 | SENP8 confirm 58.6 | SENP6 conf 88.5 | SENP7 confirm inactive | Casp3 select 92.6 | Luc interf inactive
O=C(O)c1ccc(N/N=C/c2ccc3c(c2)OCO3)cc1	SENP8 block-2 97.8, SENP7 inh 99.7, HSP90 refold inh 81.8, SENP6 inh 97.1 | HSP90 confirm 93.6 | luciferase ctr 88.0 | SENP8 confirm 99.0 | SENP6 conf 100.2 | SENP7 confirm 102.7 | Casp3 select 98.5 | Luc interf 98.3
